For 17 compounds, Potency, outcome and activity, negative = inhibition results are on record in PubChem BioAssay (NCATS).

Results filed as inconclusive are left out. Unmarked numbers belong to inactive results. Activity calls are given as the source filed them. Calls come from the whole dose curve; as a rule, active = well fitted curve in the direction sought with a large enough effect; inconclusive = small, poorly fitted or top-dose-only effect, or another doubt; inactive = no such curve, though single readings can be large; an effect the other way counts as inactive or inconclusive.

In assay [1] the target is Metallo-beta-lactamase type 2 (Klebsiella pneumoniae) (UniProt C7C422). Briefly: qHTS to identify inhibitors of the New Delhi Metallo-beta-lactamase (NDM): assay validation screen against the NCATS LOPAC Collection (AID 1794843).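 Note: nitrocefin turnover by NDM-1 measured as 485 nm absorbance at plateau; % is set by controls: 0 for no effect and ±100 for the full control effect.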 In outline:
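NDM-1 at 2 nM final in 50 mM HEPES pH 7.0, 1 uM ZnSO4, 0.01% Tween20, preincubated with LOPAC compounds pinned in DMSO; 50 uM nitrocefin (stock) added. Hydrolysis read as absorbance at 485 nm in the plateau phase.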
(In general: qHTS replaces the single test concentration by a dilution series.)

Assay [2] deals with Glutathione peroxidase 1 (Homo sapiens) (UniProt P07203). Briefly: Primary qHTS Assay for Inhibitors of Recombinant Selenoprotein Glutathione Peroxidase 1 (GPX1) (AID 1845191). For activity, negative = inhibition: % is set by controls: 0 for no effect and ±100 for the full control effect. Note: nearly all actives have a fitted effect of over 65% in size. Note: potency is the fitted concentration of half-maximal effect. The method in brief: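 GPX1 10 nM, GR 100 nM, GSH 1 mM, NADPH 0.5 mM, CHP 0.5 mM (final). 30-min cpd preincubation, RT. Ex340/Em450 read t=0, t=15 min.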
Assay [3] deals with Phospholipid hydroperoxide glutathione peroxidase GPX4 (Homo sapiens) (UniProt P36969). Briefly: Primary qHTS Assay for Inhibitors of Recombinant Selenoprotein Glutathione Peroxidase 4 (GPX4) (AID 1845192). Note: nearly all actives have a fitted effect of over 65% in size. Particulars: outcome: dose series up to 50 µM unless noted. The method in brief: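 qHTS, GR-coupled: GPX4 200 nM + cpd 30 min RT → GSH 1 mM, NADPH 0.5 mM, GR 100 nM → CHP 0.5 mM start; fluor 340/450 at t0 and t15 min; no-enzyme wells as control.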

Assay [4] in a line: qHTS profiling for inhibitors of Plasmodium falciparum proliferation (AID 504749).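 For activity, negative = inhibition: 0% = DMSO vehicle and full inhibition = artemisinin control.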 Note: nearly all actives have a fitted effect of over 60% in size. Note: potency is the fitted concentration of half-maximal effect. The conditions noted are these: P. falciparum in erythrocytes, SYBR Green DNA, 72 h. In outline: (§1)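 Quantitative HTS: compounds pinned into medium, infected erythrocytes added (0.3% parasitemia, 2.5% hematocrit), 72 h culture at 37 C under 5% CO2. Saponin/Triton lysis with SYBR Green I, overnight RT, then fluorescence read.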

The subject of another assay is 3D7. Described as above. Particulars: P. falciparum in erythrocytes, SYBR Green DNA, 72 h; series mostly up to 28.7 µM. In outline: as §1
The next assay concerns 7G8. Described as above. The conditions noted are these: P. falciparum in erythrocytes, SYBR Green DNA, 72 h; series mostly up to 28.7 µM. The method in brief:
as §1

A further assay concerns AS120. The assay is described as above. The conditions noted are these: P. falciparum in erythrocytes, SYBR Green DNA, 72 h; series mostly up to 28.7 µM. In outline: as §1
The subject of another assay is ATS189. The assay is described as above. The conditions noted are these: P. falciparum in erythrocytes, SYBR Green DNA, 72 h; series mostly up to 28.7 µM. In outline: as §1
The test system of another assay is AA1029. The description is as above. The conditions noted are these: P. falciparum in erythrocytes, SYBR Green DNA, 72 h; series mostly up to 28.7 µM. In outline: as §1
The next assay has as its system ATS95. The assay is described as above. Particulars: P. falciparum in erythrocytes, SYBR Green DNA, 72 h; series mostly up to 28.7 µM. The method in brief:
as §1

The mark [5] stands for this setting: at 28.7 µM (top of the series), parasite line A.
[6] abbreviates: at 28.7 µM (top of the series), parasite line B.
Setting [7] is: at 12.8 µM (top of the series), parasite line A.
Where [8] appears, read: at 12.8 µM (top of the series), parasite line B.

Sequence of Glutathione peroxidase 1 (Homo sapiens) (P07203 whole entry, looked up): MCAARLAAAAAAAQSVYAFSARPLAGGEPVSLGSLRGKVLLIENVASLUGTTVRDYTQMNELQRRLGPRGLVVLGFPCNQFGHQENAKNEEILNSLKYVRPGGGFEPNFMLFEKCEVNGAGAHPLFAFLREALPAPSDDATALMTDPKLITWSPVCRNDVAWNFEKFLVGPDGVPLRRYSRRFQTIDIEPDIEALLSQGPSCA
Sequence of Phospholipid hydroperoxide glutathione peroxidase GPX4 (Homo sapiens) (P36969 whole entry, looked up): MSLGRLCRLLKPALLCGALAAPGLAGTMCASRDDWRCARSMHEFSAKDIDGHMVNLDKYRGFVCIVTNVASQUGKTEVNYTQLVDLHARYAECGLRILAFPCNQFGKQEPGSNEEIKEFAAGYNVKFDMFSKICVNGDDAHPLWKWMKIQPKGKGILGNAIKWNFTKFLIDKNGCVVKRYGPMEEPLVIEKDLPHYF
Sequence of Metallo-beta-lactamase type 2 (Klebsiella pneumoniae) (C7C422 whole entry, looked up): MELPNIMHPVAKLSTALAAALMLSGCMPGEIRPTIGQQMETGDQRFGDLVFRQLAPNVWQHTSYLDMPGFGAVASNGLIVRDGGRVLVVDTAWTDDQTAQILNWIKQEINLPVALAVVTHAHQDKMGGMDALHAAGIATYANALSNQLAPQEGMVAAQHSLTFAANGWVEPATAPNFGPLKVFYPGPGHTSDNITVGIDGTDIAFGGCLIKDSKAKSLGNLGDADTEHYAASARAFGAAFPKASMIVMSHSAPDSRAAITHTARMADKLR

In the case of `COc1ccc(CN(CCN(C)C)c2ccccn2)cc1`, the Potency result (in assay [1]; in [2]; in the assay on 3D7; in the assay with 7G8; in the assay on AS120; in the assay on ATS189) was “inactive” throughout. The outcome in [3] was inactive. Also, the figures for the activity, negative = inhibition in assay [4] (setting [5]) and in assay [4] (setting [6]) were -7.89% and -2.95%, respectively.

On to `COC(=O)C1=C(C)NC(C)=C(C(=O)OC(C)(C)CN(C)CCC(c2ccccc2)c2ccccc2)C1c1cccc([N+](=O)[O-])c1` (stereo not given), for which the Potency result in assay [1] and in assay [2] was “inactive” in each case. The outcome in assay [3] was inactive. Besides, the Potency in assay [4] (parasite line A) was 2 µM (active); in assay [4] (parasite line B), 2 µM (active); in the assay on 3D7, 2.51 µM (active); with 7G8, 2 µM (active); with AA1029, 2.51 µM (active); in the assay on AS120, 2 µM (active). The values for the Potency in the assay on ATS189 and in the assay on ATS95 were 2 µM (active) and 3.55 µM (active), respectively.

For the compound `CCCOc1ccccc1-c1nc2n[nH]nc2c(=O)[nH]1`, the Potency result (in [1]; in [2]; in the assay with 3D7; in the assay with 7G8; in the assay with AA1029; with AS120) was “inactive” in each case. The Potency entry with ATS189 and in the assay with ATS95 was “inactive” each time. Besides, the outcome in [3] was inactive. Moreover, the activity, negative = inhibition in assay [4] (setting [5]) is -3.13%; in assay [4] (setting [6]) it was 3.38%.

Regarding `CCO/C([O-])=N/c1c[n+](N2CCOCC2)no1`, the Potency entry (in [1]; in assay [2]; with 3D7; in the assay on 7G8; with AA1029; with AS120) was “inactive” in each case. Further, the Potency entry in the assay on ATS189 and in the assay with ATS95 was “inactive” throughout. Besides, in assay [3], the result was inactive. Moreover, the activity, negative = inhibition in [4] (setting [7]) is 2.13%; in assay [4] (setting [8]), 0.211%.

On to `CC(=O)[C@@]1(O)CC[C@H]2[C@@H]3CCC4=CC(=O)CC[C@]4(C)[C@H]3CC[C@@]21C`, for which the Potency result (in [1]; in assay [2]; in the assay with 3D7; in the assay with 7G8; with AA1029; in the assay on AS120) was “inactive” each time. Moreover, the Potency entry in the assay with ATS189 and with ATS95 was “inactive” each time. In addition, the result in assay [3] was inactive. The activity, negative = inhibition is -9.44% in [4] (setting [5]) and 1.51% in assay [4] (setting [6]).

Consider `c1cnc(N2CCN(Cc3ccc4c(c3)OCO4)CC2)nc1`, for which the Potency result (in assay [1]; in [2]; in the assay on 3D7; in the assay with 7G8; in the assay on AA1029; in the assay with AS120) was “inactive” in each case. For the same compound, the Potency entry in the assay on ATS189 and with ATS95 was “inactive” each time. In addition, the outcome in [3] was inactive. Further, the results for the activity, negative = inhibition in assay [4] (setting [5]) and in assay [4] (setting [6]) were 13.8% and 17.3%, respectively.

For `O=c1[nH]c(=O)n([C@H]2C[C@H](O)[C@@H](CO)O2)cc1Br`, the Potency result (in assay [1]; in [2]; with 3D7; with 7G8; in the assay with AA1029; with AS120) was “inactive” in each case. The Potency entry with ATS189 and in the assay on ATS95 was “inactive” throughout. For the same compound, the result in assay [3] was inactive. In addition, the activity, negative = inhibition in assay [4] (setting [5]) is -7.76%; in assay [4] (setting [6]) it was -6.27%.

For the compound `Cc1nc2c([nH]1)c(=O)n(C)c(=O)n2Cc1ccco1`, the Potency result (in assay [1]; in [2]; with 3D7; with 7G8; with AA1029; with AS120) was “inactive” throughout. Besides, the Potency entry in the assay on ATS189 and in the assay with ATS95 was “inactive” throughout. In addition, the result in assay [3] was inactive. Also, the activity, negative = inhibition is -3.89% in [4] (setting [5]) and -2.06% in assay [4] (setting [6]).

`CC(C(=O)O)c1ccc(CC2CCCC2=O)cc1` (stereo not given): the Potency result (in assay [1]; in assay [2]; in the assay on 3D7; in the assay with 7G8; with AA1029; in the assay with AS120) was “inactive” in each case. The Potency entry with ATS189 and with ATS95 was “inactive” throughout. In assay [3], the outcome was inactive. For the same compound, the activity, negative = inhibition in assay [4] (setting [5]) is 0.257%; in assay [4] (setting [6]), 5.29%.

`CN(C)C(=O)Oc1ccc[n+](C)c1`: the Potency entry (in assay [1]; in assay [2]; in the assay with 3D7; with 7G8; in the assay on AA1029; with AS120) was “inactive” each time. Besides, the Potency result in the assay on ATS189 and in the assay on ATS95 was “inactive” in each case. Also, in assay [3], the result was inactive. Further, the activity, negative = inhibition in [4] (setting [5]) was 4.28%; in assay [4] (setting [6]) it was 5.75%.

On to `NCCCNCCSP(=O)(O)O`, for which the Potency entry (in assay [1]; in [2]; in the assay with 3D7; in the assay on 7G8; with AA1029; with AS120) was “inactive” each time. For the same compound, the Potency entry in the assay on ATS189 and in the assay with ATS95 was “inactive” throughout. Moreover, the result in [3] was inactive. The values for the activity, negative = inhibition in [4] (setting [5]) and in assay [4] (setting [6]) were 8.13% and 13.6%, respectively.

As to `FC(F)(F)c1ccccc1-n1ccnc1`, the Potency result (in assay [1]; in [2]; with 3D7; with 7G8; in the assay with AA1029; with AS120) was “inactive” each time. In addition, the Potency entry with ATS189 and with ATS95 was “inactive” throughout. For the same compound, in assay [3], the outcome was inactive. In addition, the figures for the activity, negative = inhibition in assay [4] (setting [5]) and in assay [4] (setting [6]) were 11.5% and -3.4%, respectively.

For the compound `CC(C)(Oc1ccc(CCNC(=O)c2ccc(Cl)cc2)cc1)C(=O)O`, the Potency result (in assay [1]; in [2]; in the assay with 3D7; with 7G8; with AA1029; in the assay with AS120) was “inactive” throughout. The Potency entry in the assay on ATS189 and in the assay on ATS95 was “inactive” each time. The result in [3] was inactive. In addition, the activity, negative = inhibition was -1.93% in assay [4] (setting [7]) and -2.04% in assay [4] (setting [8]).

As for `Cc1ccc(S(=O)(=O)NC(=O)NN2CCCCCC2)cc1`, the Potency result (in assay [1]; in [2]; in the assay with 3D7; in the assay on 7G8; in the assay on AA1029; in the assay with AS120) was “inactive” each time. The Potency result in the assay on ATS189 and with ATS95 was “inactive” each time. For the same compound, the outcome in assay [3] was inactive. Besides, the results for the activity, negative = inhibition in assay [4] (setting [5]) and in assay [4] (setting [6]) were -5.36% and 12.1%, respectively.

For `O=C1NCN(c2ccccc2)C12CCN(CCCC(c1ccc(F)cc1)c1ccc(F)cc1)CC2`, the Potency result in [1] and in [2] was “inactive” in each case. The outcome in assay [3] was inactive. Also, the Potency in assay [4] (parasite line A) is 3.16 µM (active); in assay [4] (parasite line B), 7.94 µM (active); in the assay on 3D7, 3.55 µM (active); in the assay on 7G8 it was 3.16 µM (active); in the assay on AA1029, 5.01 µM (active); in the assay on AS120, 4.47 µM (active). The values for the Potency in the assay on ATS189 and in the assay on ATS95 were 10 µM (active) and 8.91 µM (active), respectively.

Turning to `Cc1nnc(SCC2=C(C(=O)O)N3C(=O)[C@@H](NC(=O)Cn4cnnn4)[C@H]3SC2)s1`, the Potency result (in assay [1]; in the assay with 3D7; with 7G8; with AA1029; in the assay on AS120; in the assay with ATS189) was “inactive” in each case. Further, the Potency result in the assay with ATS95 was “inactive”. Further, in [2], the Potency is 20.2 µM (active). In addition, in assay [3], the result was inactive. The activity, negative = inhibition was 11.1% in assay [4] (setting [5]) and 2.94% in assay [4] (setting [6]).

Take `CN(C(=O)CCCOc1ccc2[nH]c(=O)ccc2c1)C1CCCCC1`: the Potency entry (in assay [1]; in [2]; in the assay with 3D7; with AA1029; with AS120; with ATS189) was “inactive” in each case. Further, in the assay with ATS95, the Potency entry is “inactive”. Besides, the result in assay [3] was inactive. In addition, the activity, negative = inhibition in assay [4] (setting [5]) was -9.28%; in assay [4] (setting [6]), 16%. The Potency in the assay with 7G8 is 11.2 µM (active).
